The campaign covered roughly 360,000 compounds. About 25,000 (6.9%) were called active. Not shown: some 9% with an inconclusive outcome. The call rests on the fitted dose curve; in most records, active means well fitted inhibition curve with a large enough effect; inconclusive means small, poorly fitted or top-dose-only effect; inactive means flat fitted curve, though single readings scatter. The list comes from a sample in which actives are over-represented; it also holds similar structures and randomly drawn compounds.
Biological target: Luciferin 4-monooxygenase (Photinus pyralis) (UniProt P08659)
Experiment: qHTS profiling assay for firefly luciferase inhibitor/activator using purifed enzyme and Km concentrations of substrates (counterscreen for miR-21 project); further: nearly all actives have a fitted effect of over 55% in size;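 on activity change, negative = inhibition: plate controls were vehicle for no effect and reference inhibitor for full effect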
Settings: purified FLuc, luminescence inhibition; series mostly up to 57.5 µM; activity change, negative = inhibition: at the top concentration
In short: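 Purified P. pyralis luciferase, 10 nM final, with Km-level 10 uM D-luciferin and 10 uM ATP in 50 mM Tris acetate pH 7.5, 10 mM Mg acetate, 0.01% Tween-20, 0.05% BSA; 6-point qHTS titration about 60 µM downward; luminescence read.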
Potency means the concentration at half of the fitted maximal effect.

Chain of Luciferin 4-monooxygenase (Photinus pyralis) (P08659 whole entry, looked up): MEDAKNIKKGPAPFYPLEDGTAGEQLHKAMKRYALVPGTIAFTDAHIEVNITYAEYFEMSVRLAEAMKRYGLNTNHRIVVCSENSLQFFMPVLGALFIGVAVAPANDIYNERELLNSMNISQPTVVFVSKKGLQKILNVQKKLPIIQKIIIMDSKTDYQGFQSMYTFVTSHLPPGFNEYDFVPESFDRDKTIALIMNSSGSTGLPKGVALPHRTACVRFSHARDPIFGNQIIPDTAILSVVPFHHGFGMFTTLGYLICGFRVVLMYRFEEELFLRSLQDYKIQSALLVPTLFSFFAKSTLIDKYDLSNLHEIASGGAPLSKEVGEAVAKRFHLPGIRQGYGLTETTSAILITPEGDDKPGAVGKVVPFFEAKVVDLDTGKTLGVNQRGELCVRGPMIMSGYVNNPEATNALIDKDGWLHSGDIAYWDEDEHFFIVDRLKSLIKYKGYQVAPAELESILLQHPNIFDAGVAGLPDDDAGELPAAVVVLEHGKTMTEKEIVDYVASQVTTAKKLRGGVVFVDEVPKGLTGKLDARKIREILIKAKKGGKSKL

Structure (SMILES)	activity change, negative = inhibition	Potency
Cc1c(Cl)cccc1NC(=O)C1CCCN(c2ncnc3onc(C)c23)C1 (centres undefined)	10.6% (inactive)	
COCCNC(=O)c1ccccc1-c1nc(-c2ccccc2Cl)no1		12 µM (active)
COc1ccc(NC(=O)C/C(C)=N/NC(=O)c2cnccn2)cc1Cl	0.369% (inactive)	
CCc1cc(C(N)=O)c(NC(=O)c2ccc(OC)cc2)s1		6.01 µM (active)
CCOC(=O)c1c(-c2ccc(-c3ccccc3)cc2)csc1NC(=O)CCC(=O)O	0.422% (inactive)	
Cc1ccccc1-c1cc(C(=O)NCc2cccs2)n(CC2CC(c3cccnc3)=NO2)n1 (centres undefined)	-1.1% (inactive)	
COc1ccc(OC)c(NC(=O)c2sc3nc(C)cc(C)c3c2N)c1	-0.687% (inactive)	
O=C(CC(c1cccs1)N1Cc2ccccc2C1=O)Nc1ccc(F)c(F)c1 (centres undefined)	-1.07% (inactive)	
Cc1ccc(S(=O)(=O)N2CCCCC2)cc1C(=O)N1CCN(CCO)CC1	3.12% (inactive)	
O=C(c1cnn2ccccc12)N1CCc2ccccc21		6.75 µM (active)
O=C(O)COCC(=O)NCc1csc2ccc(Cl)cc12	1.62% (inactive)	
CCN(CC(=O)Nc1ccc(OC)cc1)C(=O)c1ccc(=O)n(Cc2ccccc2)n1	0.092% (inactive)	
CCCCc1cc(=O)oc2c(C)c(OCC(=O)N3CCC(C(N)=O)CC3)ccc12	6.74% (inactive)	
Cc1ccc(C)c(N2C(=O)N(Cc3c(F)cccc3Cl)c3ccccc3S2(=O)=O)c1	1.18% (inactive)	
CCCn1nc(NS(=O)(=O)c2ccccc2)c2cc3cc(C)ccc3nc21		16.9 µM (active)
O=C(Nc1ccccc1Cl)N1CCC(CN2CCCC2)CC1	-1.17% (inactive)	
COc1ccc(C)cc1N(CC(=O)N1CCC(C)CC1)S(=O)(=O)c1ccc(C)cc1	-7.97% (inactive)	
CCn1cc(C(=O)OCC(=O)Nc2cc(C)cc(C)c2)c(=O)c2ccc(C)nc21	-2.09% (inactive)	
Cc1ccc(Cl)cc1NC(=O)CSc1nc2ccccc2nc1Cc1ccccc1	-1.64% (inactive)	
CCCNC(=O)c1ccc(Cn2c(SCC(N)=O)nc3ccccc3c2=O)cc1	-0.682% (inactive)	
COc1cc(OC)cc(C(=O)Nc2c(C(=O)Nc3ccc(F)cc3)oc3ccccc23)c1		2.69 µM (active)
CCCn1c(N)c(C(=O)CSc2nnc3n2CCCCC3)c(=O)[nH]c1=O	3.94% (inactive)	
COc1cccc(NC(=O)Nc2nnc(N3CCCCC3C)s2)c1 (centres undefined)		13.5 µM (active)
COc1ccccc1OCCNC(=O)CCNC(=O)c1ccccc1Cl	0.227% (inactive)	
COc1ccc2nc(SCC(=O)Nc3c(C)cc(C)cc3C)[nH]c2c1	6.49% (inactive)	

Structure (SMILES)	activity change, negative = inhibition	Potency
CC(=O)c1ccc(-c2nnc(CCC(=O)N(C)Cc3cnc4ccccn34)o2)s1	-0.52% (inactive)	
CC(=O)Nc1cccc(-c2cnc3ccccc3n2)c1		12 µM (active)
Cc1nc2cc(NC(=O)Nc3cccc(F)c3)ccc2n1C		0.757 µM (active)
CC(NC(=O)CCc1cn(Cc2ccccc2Cl)c2ccccc12)c1ccccc1 (centres undefined)	6.58% (inactive)	
CN(C)Cc1c(C#N)c2ccccc2n1C	1.17% (inactive)	
Cc1nc2c(-c3ccccc3)c(C)nn2c(C)c1CCC(=O)NCCc1ccccc1	-13.9% (inactive)	
CN(C(=O)COc1nnc(-c2cccs2)c(-c2cccs2)n1)c1ccccc1	2.3% (inactive)	
CN(Cc1ccccc1)C(=O)c1ccc(COc2ccccc2)cc1	-11.3% (inactive)	
O=C(NCc1cccs1)c1cc(-c2ccccn2)nc2ccc(Br)cc12	4.27% (inactive)	
CCc1cc2c(cc3c(=O)n(CC(=O)N4CCN(c5cc(Cl)ccc5C)CC4)nc(CC)n32)s1	-10.4% (inactive)	
Cc1ccc(/C=C2\SC(=S)N(CCC(=O)Nc3ccc(O)cc3)C2=O)cc1	-1.73% (inactive)	
O=C(CSc1nnc2ccccn12)c1ccccc1		23.9 µM (active)
CCOc1ccc(C2C(=O)N(C3CCCCC3)CC(=O)N2CCC2=CCCCC2)cc1OC (centres undefined)	0.188% (inactive)	
Cc1ccc2c(c1)-c1c(cnn1CC(=O)Nc1ccccc1C#N)CO2	-1.26% (inactive)	
Cc1ccccc1-c1nc(SCC(=O)N(C)c2ccccc2)c2c(=O)n(C)c(=O)n(C)c2n1	-3.06% (inactive)	
O=C(Nc1ccc(-c2ccc3nncn3n2)cc1)C1CCCCC1		26.9 µM (active)
Cc1ccc2nc(N3CCN(c4cccc(Cl)c4)CC3)c3nnnn3c2c1	-5.21% (inactive)	
CC(=O)c1cccc(CN2CCC(CO)(Cc3ccccc3)CC2)c1	1.15% (inactive)	
Cc1ccc(C(=O)Nc2ccc(C)c(S(=O)(=O)N(C)C)c2)s1		1.9 µM (active)
O=C(NCC(O)c1ccc([N+](=O)[O-])cc1)C1CCCCC1 (centres undefined)	-1.1% (inactive)	
COc1ccccc1C(=O)Nn1cnnc1	6.9% (inactive)	
Cc1cc(C)c(NC(=O)CCc2c(C)nc3c(c(C)nn3C(C)(C)C)c2C)c(C)c1	2.9% (inactive)	
CCOC(=O)c1ccc(-c2ccc(/C=C(\C#N)C(=O)Nc3ccc(C)cc3)o2)cc1	-3.16% (inactive)	
Cc1ccc(N(C(=O)Cc2cccs2)C(C(=O)NCC2CCCO2)c2ccncc2)cc1 (centres undefined)		16.9 µM (active)
CS(=O)(=O)N1CCN(C(=O)Cc2ccccc2)CC1	3.89% (inactive)	

Structure (SMILES)	activity change, negative = inhibition	Potency
CSc1nnc2ccc(-c3ccc(C)cc3)nn12	-14.2% (inactive)	
COc1ccc(OCc2ccc(-c3nc4ccccc4c(=O)n3N)o2)cc1		12 µM (active)
COc1cc(/C=C2/C(=O)NN(c3cccc(Cl)c3)C2=O)cc(Br)c1O		30.1 µM (active)
COc1ccc(C(=O)Nc2ccnn2C2CCN(Cc3ccncc3)CC2)cc1	-1.5% (inactive)	
Cc1ccccc1NC(=O)NCc1ccco1	-3.59% (inactive)	
Cn1c(-c2ccco2)nc2cc3ccccc3cc21		0.12 µM (active)
CCNC(=O)c1cnn(-c2ccccc2)c1-c1ccccc1	-2.26% (inactive)	
CCOc1ccc(C(=O)CCC(=O)NC2=NCCS2)cc1	-14% (inactive)	
CCCCC(=O)Nc1ccc(C(=O)Nc2cc(C(F)(F)F)ccc2Cl)cc1	-0.15% (inactive)	
Cc1ccc(-c2cn(S(=O)(=O)c3cccc([N+](=O)[O-])c3)nc2N)cc1	0.0034% (inactive)	
COC(=O)c1ccc(NC(=O)c2ccccc2NS(=O)(=O)c2ccccc2)cc1		16.9 µM (active)
Cc1cccc(C(=O)NCCc2nc3ccccc3n2Cc2ccccc2Cl)c1	-4.32% (inactive)	
CCCc1cc(=O)oc2c(C)c(OCC(=O)N3CCC(C(=O)O)CC3)ccc12	3.56% (inactive)	
Cc1csc(NC(=O)CSc2nc(=O)cc(N)n2-c2ccc(F)cc2)n1	0.955% (inactive)	
Cc1cc(=O)[nH]c(SCC(=O)Nc2ccc(Br)cc2)n1	-4.58% (inactive)	
O=C(NC(=O)c1ccccc1N1CCCCC1)Nc1ccc(Br)cc1	-6.23% (inactive)	
COc1ccc(-c2cc(C(F)(F)F)nc(NCc3cccnc3)n2)cc1	2.9% (inactive)	
C#CCOc1ccc(/C=C2/C(=O)NN(c3ccccc3)C2=O)cc1OC		0.849 µM (active)
CCCCOc1ccc(CNC(=O)c2ccc3c(c2)N(C)C(=O)C2CCCCN32)cc1 (centres undefined)	-16.9% (inactive)	
CN(C)/C=C1\C=C(c2ccccc2)OC1=O	-15% (inactive)	
O=C(Cn1ccc(=O)[nH]c1=O)Nc1ccc(C(=O)O)c(O)c1	-4.38% (inactive)	
COc1ccc(C2C(C(C)=O)=C(O)C(=O)N2c2nccs2)cc1 (centres undefined)	1.02% (inactive)	
NS(=O)(=O)c1ccc(CCNC(=O)COC(=O)COc2cccc(C(F)(F)F)c2)cc1	3.88% (inactive)	
Cc1ccccc1-c1nc(CS(=O)(=O)CC(=O)Nc2cc(Cl)cc(Cl)c2)c(C)o1	-16% (inactive)	

— PubChem BioAssay AID588342 (National Center for Advancing Translational Sciences (NCATS), 2011)
